In the antibiotic and cytotoxicity screens of Wong et al. (2023):
About 3,300 (8.5%) of roughly 39,000 compounds were called active. This is one part of a sample in which actives are shown more often than they occur.

What follows are compounds tested on HepG2 (assay: cytotoxicity call (relative viability < 0.9)). Settings: 10 µM.

Row | Compound | cytotoxicity call
1 | COc1ccc(-c2ccccn2)cc1 | inactive
2 | Cc1noc(C)c1NC(=O)N(C)C[C@H]1Oc2c(NS(=O)(=O)c3cn(C)cn3)cccc2C(=O)N([C@@H](C)CO)C[C@@H]1C | inactive
3 | C[C@@H]1CCCCO[C@H](CN(C)C(=O)Nc2ccc(C(F)(F)F)cc2)[C@@H](C)CN([C@@H](C)CO)C(=O)c2cc(NC(=O)Nc3cccc4ccccc34)ccc2O1 | inactive
4 | COc1ccc(NC(=O)N(C)C[C@H]2Oc3cc(C#CCN(C)C)ccc3S(=O)(=O)N([C@@H](C)CO)C[C@@H]2C)cc1 | inactive
5 | COc1ccc([C@@H]2C/C=C\C[C@@H](c3cccc(Cl)c3)NC(=O)[C@@H](c3ccccc3)CC(=O)N2)c(OC)c1 | inactive
6 | C[C@@H]1CCCCO[C@@H](CN(C)C(=O)Nc2ccc(F)cc2)[C@H](C)CN([C@H](C)CO)C(=O)c2cc(NC(=O)Cc3ccccc3)ccc2O1 | inactive
7 | O=C(C[C@H]1CC[C@H]2[C@@H](COC[C@H](O)CN2C(=O)c2ccncc2)O1)NC1CCC1 | inactive
8 | N#CCCn1nc2c(c1N)CCC2 | inactive
9 | C[C@@H]1CCCCO[C@H](CN(C)CC2CCCCC2)[C@H](C)CN([C@@H](C)CO)C(=O)c2cc(NC(=O)Nc3ccc4c(c3)OCO4)ccc2O1 | active
10 | C[C@@H]1CCCCO[C@@H](CN(C)C(=O)NC2CCCCC2)[C@H](C)CN([C@@H](C)CO)C(=O)c2cc(NC(=O)NC3CCCCC3)ccc2O1 | inactive
11 | C[C@H]1CN([C@@H](C)CO)S(=O)(=O)c2ccc(C#Cc3ccncc3)cc2O[C@@H]1CN(C)C(=O)C1CCOCC1 | active
12 | C[C@@H]1CN([C@@H](C)CO)C(=O)c2cccc(NC(=O)Nc3cccc4ccccc34)c2O[C@@H]1CN(C)S(=O)(=O)c1ccc(Cl)cc1 | inactive
13 | C[C@H](c1cccnc1)N(C(=O)Nc1ccccc1)C1CCCCC1 | active
14 | COc1ccc(CNC(=O)c2cc3c(c(-c4cccc(-c5ccc(C#N)cc5)c4)n2)[C@H](CCO)N([S@@](=O)C(C)(C)C)C3)cc1 | inactive
15 | CCOC(=O)c1c(C)cc(OC)cc1O | active
16 | C[C@H]1CCCCO[C@@H](CN(C)C(=O)Nc2ccc(C(F)(F)F)cc2)[C@@H](C)CN([C@@H](C)CO)C(=O)c2cc(NS(=O)(=O)c3cn(C)cn3)ccc2O1 | inactive
17 | C=C1CCC=C(C)CCC2C1CC2(C)C.O (single isomer, unassigned; (-)) [(-)E-CARYOPHYLLENE hydrate ] | inactive
18 | CN1C(=O)c2cc(NC(=O)c3ccc(C(F)(F)F)cc3)ccc2OC[C@H]2O[C@H](CC(=O)NC3Cc4ccccc4C3)CC[C@H]21 | active
19 | C[C@@H]1CN([C@H](C)CO)C(=O)c2cc(NC(=O)Nc3ccc(C(F)(F)F)cc3)ccc2O[C@H]1CN(C)Cc1ccc2c(c1)OCO2 | inactive
20 | C[N+](C)(C)CCCCNC(=O)[C@H]1C[C@H]2C(=O)N[C@@H](Cc3ccccc3)C(=O)N2[C@H]1c1cccc(OCCO)c1 | inactive
21 | COc1ccc(S(=O)(=O)N(C)C[C@H]2OCc3cnnn3CCCC(=O)N([C@H](C)CO)C[C@H]2C)cc1 | inactive

Row | Compound | cytotoxicity call
22 | Cc1nc(-c2ccncc2)sc1CN | inactive
23 | C[C@@H]1CN([C@H](C)CO)C(=O)c2cccc(NS(=O)(=O)c3ccc(F)cc3)c2O[C@H]1CN(C)C(=O)Nc1ccc(C(F)(F)F)cc1 | inactive
24 | COc1ccc(S(=O)(=O)Nc2ccc3c(c2)CC(=O)N([C@@H](C)CO)C[C@H](C)[C@@H](CN(C)Cc2ccc(Oc4ccccc4)cc2)O3)cc1 | active
25 | C[C@H](O)C#Cc1ccc2c(c1)O[C@@H](CN(C)C(=O)c1ccncc1)[C@@H](C)CN([C@@H](C)CO)S2(=O)=O | inactive
26 | C[C@@H]1CN([C@H](C)CO)C(=O)c2cc(-c3cccc(C(=O)N(C)C)c3)cnc2O[C@H]1CN(C)S(=O)(=O)c1ccc(F)cc1 | inactive
27 | CC(=O)c1ccc2c(c1)N(CCCN(C)C)c1ccccc1S2.O=C(O)C=CC(=O)O | inactive
28 | Cc1cc(C(=O)Nc2cccc3c2O[C@@H](CN(C)S(=O)(=O)c2cccs2)[C@@H](C)CN([C@H](C)CO)C3=O)n(C)n1 | inactive
29 | C[C@H](CO)N1C[C@H](C)[C@H](CN(C)Cc2ccc(C(=O)Nc3ccccc3N)cc2)Oc2ccc(NC(=O)Nc3ccc(F)cc3)cc2CC1=O | inactive
30 | C[C@@H]1CN([C@@H](C)CO)C(=O)c2cc(NS(=O)(=O)c3cn(C)cn3)ccc2O[C@@H]1CN(C)C(=O)NC1CCCCC1 | inactive
31 | C[C@H]1CN([C@@H](C)CO)S(=O)(=O)c2ccc(C#Cc3cccnc3)cc2O[C@H]1CN(C)C(=O)Nc1ccc2c(c1)OCO2 | inactive
32 | O=C(CN1CCOCC1)N[C@H]1CC[C@@H](CCn2cc(C3CC3)nn2)O[C@H]1CO | active
33 | COc1ccc(NC(=O)Nc2ccc3c(c2)C(=O)N([C@H](C)CO)C[C@@H](C)[C@H](CN(C)Cc2ccc(Cl)c(Cl)c2)O3)cc1 | inactive
34 | COc1ccc(S(=O)(=O)Nc2ccc3c(c2)C(=O)N([C@H](C)CO)C[C@@H](C)[C@@H](CN(C)C(=O)Nc2ccccc2)OCCCC[C@@H](C)O3)cc1 | inactive
35 | COC(=O)CSc1cc(C)nc(N)n1 | inactive
36 | CC(C)NC(=O)Nc1ccc2c(c1)C(=O)N([C@@H](C)CO)C[C@H](C)[C@H](CN(C)S(=O)(=O)c1ccc(F)cc1)O2 | inactive
37 | CO[C@@H]1CN(C)C(=O)c2cc(NC(C)=O)ccc2OC[C@@H](C)N(S(=O)(=O)c2cn(C)cn2)C[C@H]1C | inactive
38 | COc1ccc(CN(C)C[C@@H]2Oc3ccc(NC(=O)Nc4cccc5ccccc45)cc3C(=O)N([C@@H](C)CO)C[C@@H]2C)cc1 | inactive
39 | COc1cccc(NC(=O)N(C)C[C@H]2Oc3cc(C#Cc4ccncc4)ccc3S(=O)(=O)N([C@H](C)CO)C[C@H]2C)c1 | active
40 | C[C@@H]1CN([C@@H](C)CO)C(=O)c2cc(NC(=O)Nc3cccc4ccccc34)ccc2O[C@@H](C)CCCCO[C@H]1CN(C)Cc1ccc(C(F)(F)F)cc1 | inactive
41 | Cc1noc(C)c1S(=O)(=O)Nc1ccc2c(c1)C(=O)N([C@H](C)CO)C[C@H](C)[C@H](CN(C)C)OCCCC[C@H](C)O2 | inactive
42 | C[C@H](CO)N1C[C@H](C)[C@@H](CN(C)C(=O)Nc2ccc3c(c2)OCO3)Oc2ncc(-c3ccncc3)cc2C1=O | inactive
